Source: publication PMC3218832

What was measured:
Assay in all cases: protein binding microarray; high values mean tight binding
Conditions in all cases: dsDNA, one strand shown
RELARELA (p65 homodimer) = RELARELA (p65 homodimer) (Homo sapiens, UniProt Q04206 1-307)
p50p50 homodimer = p50p50 homodimer (Homo sapiens, UniProt P19838 7-356)
p52p52 homodimer = biological target: T1, p52p52 homodimer (Homo sapiens, UniProt Q00653 4-332)
T1 sequence: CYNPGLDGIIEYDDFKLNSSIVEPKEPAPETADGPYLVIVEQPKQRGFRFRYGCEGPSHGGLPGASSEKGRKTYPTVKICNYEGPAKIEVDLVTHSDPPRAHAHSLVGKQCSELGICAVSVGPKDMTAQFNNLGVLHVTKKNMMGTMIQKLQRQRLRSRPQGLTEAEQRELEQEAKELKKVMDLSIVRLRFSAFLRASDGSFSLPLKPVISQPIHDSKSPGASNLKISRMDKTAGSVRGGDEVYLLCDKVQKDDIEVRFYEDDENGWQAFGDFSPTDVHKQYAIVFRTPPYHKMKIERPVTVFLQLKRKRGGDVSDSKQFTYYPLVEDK

[1] = biological target: RELA (p65) subunit of heterodimer;p50 subunit (Homo sapiens;Homo sapiens, UniProt Q04206;P19838 1-307;7-356)
[2] = biological target: RELA (p65) subunit of heterodimer;p52 subunit (Homo sapiens;Homo sapiens, UniProt Q04206;Q00653 1-307;4-332)
RELB subunit;p50 subunit = RELB subunit;p50 subunit (Homo sapiens;Homo sapiens, UniProt Q01201;P19838 120-401;7-356)
RELB subunit;p52 subunit = biological target: T2, RELB subunit;p52 subunit (Homo sapiens;Homo sapiens, UniProt Q01201;Q00653 120-401;4-332)
T2 sequence 1: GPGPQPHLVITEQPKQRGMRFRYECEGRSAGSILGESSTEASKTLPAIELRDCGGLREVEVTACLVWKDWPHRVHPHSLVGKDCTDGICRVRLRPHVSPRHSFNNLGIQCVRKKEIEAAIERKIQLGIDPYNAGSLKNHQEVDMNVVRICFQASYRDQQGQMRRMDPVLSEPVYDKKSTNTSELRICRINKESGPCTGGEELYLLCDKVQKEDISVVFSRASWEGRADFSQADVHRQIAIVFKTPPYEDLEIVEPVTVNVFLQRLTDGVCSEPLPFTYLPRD
T2 sequence 2: T1 sequence

[3] = biological target: C-Rel subunit;p50 subunit (Homo sapiens;Homo sapiens, UniProt Q04864;P19838 1-285;7-356)
[4] = biological target: T3, C-Rel subunit;p52 subunit (Homo sapiens;Homo sapiens, UniProt Q04864;Q00653 1-285;4-332)
T3 sequence 1: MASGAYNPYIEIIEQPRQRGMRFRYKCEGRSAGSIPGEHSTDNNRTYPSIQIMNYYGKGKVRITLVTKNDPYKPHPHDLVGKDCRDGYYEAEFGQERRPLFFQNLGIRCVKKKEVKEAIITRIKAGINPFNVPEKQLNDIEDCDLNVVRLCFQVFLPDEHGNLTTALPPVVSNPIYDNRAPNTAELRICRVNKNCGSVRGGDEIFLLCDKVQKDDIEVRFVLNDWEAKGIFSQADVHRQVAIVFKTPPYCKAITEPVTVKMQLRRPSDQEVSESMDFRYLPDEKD
T3 sequence 2: T1 sequence

Sequence of RELARELA (p65 homodimer) (Q04206 1-307): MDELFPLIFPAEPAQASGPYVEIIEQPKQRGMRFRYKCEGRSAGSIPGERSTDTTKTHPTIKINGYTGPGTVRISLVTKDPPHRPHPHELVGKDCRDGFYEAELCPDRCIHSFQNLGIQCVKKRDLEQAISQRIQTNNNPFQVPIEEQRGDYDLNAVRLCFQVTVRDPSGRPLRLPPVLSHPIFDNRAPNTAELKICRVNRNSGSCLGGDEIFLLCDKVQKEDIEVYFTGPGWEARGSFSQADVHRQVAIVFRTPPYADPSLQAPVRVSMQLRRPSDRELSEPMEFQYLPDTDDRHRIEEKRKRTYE
Sequence of RELA (p65) subunit of heterodimer;p50 subunit (Q04206 1-307, chain 1 of 2): as the sequence (Q04206 1-307) above
Sequence of RELA (p65) subunit of heterodimer;p50 subunit (P19838 7-356, chain 2 of 2): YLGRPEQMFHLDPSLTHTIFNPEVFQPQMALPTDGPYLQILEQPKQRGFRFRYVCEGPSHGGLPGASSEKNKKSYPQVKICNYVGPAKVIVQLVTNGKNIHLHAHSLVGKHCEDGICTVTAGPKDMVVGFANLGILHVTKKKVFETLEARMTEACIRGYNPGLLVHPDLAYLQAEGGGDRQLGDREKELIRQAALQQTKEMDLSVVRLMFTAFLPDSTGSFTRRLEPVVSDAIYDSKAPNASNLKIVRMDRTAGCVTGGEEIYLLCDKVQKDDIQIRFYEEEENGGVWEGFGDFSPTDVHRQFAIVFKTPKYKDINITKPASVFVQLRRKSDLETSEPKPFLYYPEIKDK
Sequence of p50p50 homodimer (P19838 7-356): as the sequence (P19838 7-356, chain 2 of 2) above

Row | Sequence | binding signal (RELARELA (p65 homodimer)) [z-score] | binding signal (p50p50 homodimer) [z-score] | binding signal (p52p52 homodimer) [z-score] | binding signal [1] [z-score] | binding signal [2] [z-score] | binding signal (RELB subunit;p50 subunit) [z-score] | binding signal (RELB subunit;p52 subunit) [z-score] | binding signal [3] [z-score] | binding signal [4] [z-score]
1 | GGGTATATCCC | 1.19 | 0.245 | 2.43 | 0.931 | 1.62 | 0.847 | 0.92 | 0.341 | 1.12
2 | GAATTATTCCC | 1.89 | 0.532 | 0.423 | 0.97 | 0.744 | 0.44 | 0.413 | 1.16 | 0.686
3 | AAGTACATCCC | 0.78 | -0.756 | -0.37 | -0.432 | -0.425 | -0.551 | -0.549 | -0.042 | -0.446
4 | GAAATAGTCCC | 0.835 | 1.16 | 1.31 | 1.16 | 0.964 | 1.38 | 0.953 | 0.838 | 0.853
5 | CAATGGGCCCC | -0.62 | -0.565 | -0.242 | -0.699 | -0.472 | -0.379 | -0.185 | -0.565 | -0.638
6 | AGAGGAATCCC | 0.476 | 0.189 | 0.335 | 0.188 | 0.227 | 0.0745 | 0.269 | 0.405 | 0.416
7 | GGGAAGCTCCC | 1.42 | 0.219 | 1.52 | 1.07 | 1.16 | 0.839 | 0.35 | 0.354 | 0.716
8 | CGATAGCTCCT | -0.609 | -1.63 | -0.796 | -1.07 | -1.04 | -1.34 | -1 | -1.65 | -1.09
9 | CGAGAAATCCC | 1.4 | 0.819 | 0.839 | 0.872 | 0.718 | 0.773 | 0.543 | 0.883 | 0.451
10 | CGAAGCGCCCC | -0.596 | -0.188 | -0.173 | -0.171 | -0.0511 | 0.0336 | 0.263 | -0.144 | 0.0513
11 | CAGTTCTCCCT | 0.501 | 1.08 | 0.65 | 0.838 | 0.551 | 1.22 | 1.11 | 0.63 | 0.344
12 | AGAAGTCCCCC | 0.863 | 1.4 | 1.58 | 1.97 | 1.75 | 2.05 | 2.01 | 1.53 | 1.63
13 | AGAATAATCCT | -0.568 | -1.24 | -0.591 | -0.939 | -0.846 | -0.98 | -0.603 | -0.925 | -0.909
14 | AAAAGGGCCCT | -0.729 | -0.423 | -0.373 | -0.762 | -0.52 | -0.464 | -0.386 | -1.07 | -0.406
15 | GAGTTGCCCCC | 0.487 | 1.04 | 0.557 | 1.06 | 0.811 | 0.918 | 0.947 | 1.16 | 0.676
